Screen size: about 39,000 compounds; about 3,300 (8.5%) were called active. For the sample, actives were picked, then their nearest neighbours and some compounds at random.

The subject of this experiment is HepG2. Description: cytotoxicity call (relative viability < 0.9). The following applies: 10 µM.
As to `C[C@@H]1CCCCO[C@@H](CN(C)Cc2ccc(C(F)(F)F)cc2)[C@@H](C)CN([C@@H](C)CO)C(=O)c2cc(NC(=O)CCCN(C)C)ccc2O1`, the cytotoxicity call was “inactive”.

As for `COC1=CC(=O)CC(C)C12Oc1c(Cl)c(OC)cc(OC)c1C2=O` (stereo not drawn), the cytotoxicity call was “active”.

For `COc1ccc(NC(=O)N(C)C[C@@H]2Oc3ncc(Br)cc3C(=O)N([C@H](C)CO)C[C@@H]2C)cc1`, the cytotoxicity call was “inactive”.

Turning to `Cc1cn([C@@H]2C[C@H](O)[C@@H](CO)O2)c(=O)[nH]c1=O`, the cytotoxicity call was “inactive”.

`C[C@@H]1CCCCO[C@H](CN(C)Cc2ccc(Cl)c(Cl)c2)[C@H](C)CN([C@@H](C)CO)C(=O)c2cc(NC(=O)CCC(F)(F)F)ccc2O1`: the cytotoxicity call is “active”.

Regarding `C[C@@H]1CN([C@H](C)CO)C(=O)Cc2cc(NS(=O)(=O)c3ccc(Cl)cc3)ccc2O[C@H]1CN(C)S(C)(=O)=O`, the cytotoxicity call was “inactive”.

Regarding `C=CCOC(=O)[C@H]1[C@@H]2C(=O)O[C@@H](c3ccccc3)[C@@H](c3ccccc3)N2[C@@H](c2ccc(OCCOC(=O)[C@@H]3C[C@@H]4C(=O)N[C@@H](CC(C)C)C(=O)N4[C@@H]3c3cccc(OCCO)c3)cc2)[C@]12C(=O)Nc1ccccc12`, the cytotoxicity call is “inactive”.

As to `C[C@@H]1CCCCO[C@H](CN(C)S(C)(=O)=O)[C@@H](C)CN([C@H](C)CO)C(=O)c2cc(NC(=O)Nc3cccc4ccccc34)ccc2O1`, the cytotoxicity call was “inactive”.

As for `C[C@H]1CN([C@@H](C)CO)S(=O)(=O)c2ccc(-c3ccncc3)cc2O[C@H]1CN(C)Cc1ccc(Oc2ccccc2)cc1`, the cytotoxicity call was “inactive”.

With `C[C@H]1CN([C@@H](C)CO)C(=O)c2cc(C#Cc3ccc(F)cc3)cnc2O[C@H]1CN(C)Cc1ccccn1`, the cytotoxicity call is “inactive”.

Regarding `C[C@H]1CN([C@@H](C)CO)C(=O)c2cc(NC(=O)Nc3cccc4ccccc34)ccc2O[C@H]1CN(C)C(=O)Nc1ccccc1`, the cytotoxicity call was “active”.

`C[C@H](CO)N1C[C@H](C)[C@H](CN(C)S(=O)(=O)c2ccc(Cl)cc2)Oc2c(NC(=O)Nc3ccc(C(F)(F)F)cc3)cccc2C1=O`: the cytotoxicity call was “inactive”.

`O=C(NC[C@@H](O)CO)[C@]1(Cc2ccccc2)N=C(c2ccc(OCCCO)cc2)O[C@@H]1c1ccccc1`: the cytotoxicity call is “inactive”.

With `C[C@H]1CN([C@@H](C)CO)C(=O)c2cc(NS(=O)(=O)c3ccc(F)cc3)ccc2O[C@@H]1CN(C)S(=O)(=O)c1ccc(F)cc1`, the cytotoxicity call is “inactive”.

Turning to `O=C(/C=N/O)Nc1ccccc1C(=O)O`, the cytotoxicity call is “inactive”.

In the case of `O=C(N[C@@H](c1ccc(-c2ccccc2)cc1)c1cnccn1)C1CCN(Cc2ccc(Oc3ccccc3)cc2)CC1`, the cytotoxicity call was “active”.

As to `COCC(=O)N[C@H]1C=C[C@@H](CC(=O)N2CCCCC2)O[C@@H]1CO`, the cytotoxicity call was “inactive”.

As for `NC(=S)CS(=O)(=O)c1ccccn1`, the cytotoxicity call was “inactive”.

Turning to `O=C(N[C@H](c1ccc(F)cc1)c1ccc2ccccc2n1)C1CCN(Cc2cccc(C(F)(F)F)c2)CC1`, the cytotoxicity call is “active”.

Consider `C[C@@H]1CN([C@@H](C)CO)S(=O)(=O)c2ccc(C#CC3CC3)cc2O[C@H]1CN(C)Cc1ccc(F)cc1`, for which the cytotoxicity call is “inactive”.

`C[C@H]1CCCCO[C@@H](CN(C)C(=O)Nc2ccc3c(c2)OCO3)[C@@H](C)CN([C@@H](C)CO)C(=O)c2cc(NS(=O)(=O)c3ccc(F)cc3)ccc2O1`: the cytotoxicity call was “inactive”.

Take `COc1cccc(NC(=O)N2C[C@H](O)COC[C@@H]3O[C@@H](CC(=O)NCCCN4CCOCC4)CC[C@H]32)c1`: the cytotoxicity call was “inactive”.

As to `C[C@H](CO)N1C[C@H](C)[C@@H](CN(C)Cc2ccc(Cl)c(Cl)c2)Oc2ccc(NC(=O)Cc3cn(C)c4ccccc34)cc2C1=O`, the cytotoxicity call was “inactive”.

On to `COc1cccc(NC(=O)N2C[C@H](O)COC[C@@H]3O[C@@H](CC(=O)NCc4ccccc4F)CC[C@H]32)c1`, for which the cytotoxicity call is “inactive”.

For `Cc1nc(CCO)cs1`, the cytotoxicity call was “inactive”.

Take `C[C@@H]1CN([C@@H](C)CO)S(=O)(=O)c2ccc(Br)cc2O[C@@H]1CN(C)C(=O)c1ccncc1`: the cytotoxicity call was “inactive”.

Consider `C[C@@H]1CN([C@@H](C)CO)C(=O)c2cccc(NS(=O)(=O)c3cccs3)c2O[C@@H]1CN(C)Cc1ccc(-c2ccccc2)cc1`, for which the cytotoxicity call is “active”.

Take `CN(C)Cc1nc(=O)c2ccccc2[nH]1`: the cytotoxicity call is “inactive”.

`C[C@@H]1CN([C@H](C)CO)C(=O)c2cccc(NS(=O)(=O)c3cccs3)c2O[C@H]1CN(C)S(=O)(=O)c1ccccc1`: the cytotoxicity call is “inactive”.

In the case of `COCCNC(=O)C[C@@H]1CC[C@@H]2[C@H](COc3ccc(NC(=O)Nc4cccc(F)c4)cc3C(=O)N2C)O1`, the cytotoxicity call is “inactive”.

For `N[C@H]1CCCC[C@@H]1OCc1ccccc1`, the cytotoxicity call is “inactive”.

As to `CO[C@H]1O[C@H](CO)[C@@H](OC(=O)c2ccc(Br)cc2)[C@@H]2OC(=O)[C@@H](Cc3ccccc3)C/C=C/C[C@H](Cc3ccccc3)C(=O)O[C@@H]12`, the cytotoxicity call was “inactive”.

For the compound `CNC(=O)C[C@@H]1CC[C@@H]2[C@H](COC[C@@H](O)CN2C(=O)c2ccc3c(c2)OCO3)O1`, the cytotoxicity call is “inactive”.

For the compound `COc1ccc(S(=O)(=O)Nc2ccc3c(c2)C(=O)N([C@H](C)CO)C[C@@H](C)[C@H](CN(C)C(=O)C2CCCCC2)OCCCC[C@@H](C)O3)cc1`, the cytotoxicity call was “inactive”.

For `C[C@H](CO)N1C[C@H](C)[C@H](CN(C)S(=O)(=O)c2ccc(C#N)cc2)Oc2ncc(C#Cc3cccc(F)c3)cc2C1=O`, the cytotoxicity call is “inactive”.

For the compound `COc1ccc(S(=O)(=O)N(C)C[C@H]2OCCCC[C@@H](C)Oc3ccc(NC(=O)Nc4ccc5c(c4)OCO5)cc3C(=O)N([C@H](C)CO)C[C@@H]2C)cc1`, the cytotoxicity call was “inactive”.

With `NCCCN`, the cytotoxicity call was “inactive”.

As for `COCCNC(=O)C[C@@H]1CC[C@@H]2[C@H](COc3ccc(NS(=O)(=O)c4ccc(Cl)cc4)cc3C(=O)N2C)O1`, the cytotoxicity call was “inactive”.

`Cc1noc(C)c1NC(=O)Nc1cccc2c1O[C@H](CN(C)C(=O)NC(C)C)[C@@H](C)CN([C@@H](C)CO)C2=O`: the cytotoxicity call was “inactive”.

`C[C@@H]1CN([C@@H](C)CO)C(=O)c2cc(NS(=O)(=O)c3ccc(Cl)cc3)ccc2O[C@@H]1CN(C)Cc1ccc(Oc2ccccc2)cc1`: the cytotoxicity call was “active”.

For `C[C@H](CO)N1C[C@H](C)[C@H](CN(C)C(=O)Nc2ccccc2)OCCCC[C@H](C)Oc2ccc(NC(=O)Nc3ccc4c(c3)OCO4)cc2C1=O`, the cytotoxicity call was “inactive”.

As to `Cc1noc(C)c1NC(=O)Nc1ccc2c(c1)C(=O)N([C@H](C)CO)C[C@H](C)[C@@H](CN(C)C(=O)Nc1ccc(C(F)(F)F)cc1)O2`, the cytotoxicity call is “inactive”.

Regarding `C[C@@H]1CN([C@H](C)CO)C(=O)Cc2cc(NC(=O)Nc3ccc4c(c3)OCO4)ccc2O[C@H]1CN(C)Cc1ccc(C(F)(F)F)cc1`, the cytotoxicity call is “active”.

As for `COc1ccc(S(=O)(=O)Nc2ccc3c(c2)C(=O)N([C@H](C)CO)C[C@@H](C)[C@H](CN(C)Cc2ccccc2)OCCCC[C@H](C)O3)cc1`, the cytotoxicity call is “inactive”.

As to `COc1ccc(C#Cc2cnc3c(c2)C(=O)N([C@@H](C)CO)C[C@H](C)[C@H](CN(C)C(=O)CC2CC2)O3)cc1`, the cytotoxicity call was “inactive”.

As for `CCOC(=O)[C@H]1C/C=C/C[C@H](C(=O)OCC)C(=O)O[C@H]2[C@@H](OC)O[C@H](CO)[C@@H](OC(=O)Nc3ccc(Br)cc3)[C@@H]2OC1=O`, the cytotoxicity call was “active”.

As to `C[C@@H]1CCCCO[C@@H](CN(C)C(=O)Nc2cccc3ccccc23)[C@@H](C)CN([C@H](C)CO)C(=O)c2cc(NS(=O)(=O)c3ccc(F)cc3)ccc2O1`, the cytotoxicity call is “inactive”.

`C[C@@H]1CN([C@H](C)CO)C(=O)CCCn2cc(nn2)CO[C@@H]1CN(C)C(=O)c1ccc(N2CCN(C)CC2)cc1`: the cytotoxicity call was “inactive”.

As for `C[C@@H]1CN([C@@H](C)CO)C(=O)c2cc(NC(=O)C3CCCCC3)ccc2O[C@@H]1CN(C)Cc1ccc(Oc2ccccc2)cc1`, the cytotoxicity call is “inactive”.

Regarding `CCCCCN1CC=C[C@@]23O[C@@H]4C=CCOC(=O)[C@@H]4[C@H]2C(=O)N(CCCO)[C@@H]3C1=O`, the cytotoxicity call is “inactive”.

Take `C[C@@H]1CN([C@@H](C)CO)S(=O)(=O)c2ccc(C#Cc3ccncc3)cc2O[C@@H]1CN(C)C(=O)C1CCOCC1`: the cytotoxicity call was “active”.

For the compound `Cc1ccc(S(=O)(=O)N2C[C@@H](O)COC[C@@H]3O[C@H](CC(=O)NCCCN(C)C)CC[C@H]32)cc1`, the cytotoxicity call was “inactive”.

With `COc1ccc2c3c([nH]c2c1)[C@@H](CO)N(C[C@]13CCN(CC1)C(=O)Nc1ccc(cc1)F)C(=O)c1ccc(cc1)F`, the cytotoxicity call was “inactive”.

Consider `Cc1noc(C)c1S(=O)(=O)Nc1ccc2c(c1)C(=O)N([C@H](C)CO)C[C@H](C)[C@H](CN(C)C(=O)Nc1cccc3ccccc13)OCCCC[C@@H](C)O2`, for which the cytotoxicity call was “inactive”.

`COc1ccc(NC(=O)N(C)C[C@H]2OCCCC[C@H](C)Oc3ccc(NS(=O)(=O)c4ccc(F)cc4)cc3C(=O)N([C@H](C)CO)C[C@@H]2C)cc1`: the cytotoxicity call was “inactive”.

For the compound `C[C@@H]1CN([C@@H](C)CO)C(=O)c2cccc(NC(=O)Nc3ccccc3)c2O[C@H]1CN(C)Cc1ccc(Cl)c(Cl)c1`, the cytotoxicity call was “active”.

As for `O=C(CN1C(=O)COCC1=O)N1CCOCC1`, the cytotoxicity call is “inactive”.

For the compound `C[C@@H]1CCCCO[C@H](CN(C)C(=O)c2ccccc2)[C@H](C)CN([C@@H](C)CO)C(=O)c2cc(NC(=O)Nc3cccc4ccccc34)ccc2O1`, the cytotoxicity call was “inactive”.

The values above are taken from the antibiotic and cytotoxicity screens of Wong et al. (2023).
